In the supplement of paper PMC10849652:
Of roughly 8,800 targets only a part is listed; those with a hit were picked by preference. About 0.5% of all pairs of compound and target were hits. Unmarked numbers belong to inactive results.

Key:
Experiment in all cases: log2 fold change, soluble protein after heating vs DMSO (PISA); higher = thermal stabilisation; K562 lysate, 10 uM; active = over 0.2 and 3.5 SD of the protein, either way, in both replicates (recomputed)
[1] = compound: CS(=O)(=O)CCNCc1ccc(-c2ccc3ncnc(Nc4ccc(OCc5cccc(F)c5)c(Cl)c4)c3c2)o1 [lapatinib]
Outline: (§1)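 K562 pellets were dounce-homogenised in PBS pH 7.4 containing 1 mM MgCl2, and the crude extract, at 1 mg/mL protein, was exposed to 10 μM compound for 30 min. Aliquots were heated for 3 min across 48°C-58°C, pooled, brought to 0.5% NP-40 at 4°C and spun at 21,000xg for 90 min, with the supernatant taken as soluble protein. TMTpro 16plex LC-MS/MS with equalised channel sums quantified that protein. Values are log-two fold changes in thermal stability relative to solvent controls, taken from duplicates.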

[2] = compound: CS(=O)(=O)N1CCN(Cc2cc3nc(-c4cccc5[nH]ncc45)nc(N4CCOCC4)c3s2)CC1 [pictilisib]
Outline: as §1

[3] = compound: C[C@@H](Oc1cc(-c2cnn(C3CCNCC3)c2)cnc1N)c1c(Cl)ccc(F)c1Cl [crizotinib]
Outline: as §1

[4] = compound: C[C@H](C1=CC=C(C=C1)C(=O)NC2=C3C=CNC3=NC=C2)N
Outline: as §1

[5] = compound: C[C@H](Nc1ncnc2nc[nH]c12)c1cc2cccc(Cl)c2c(=O)n1-c1ccccc1 [duvelisib]
Outline: as §1

[6] = compound: Cc1cc(Nc2cc(CN3CCOCC3)c3nc(C)c(Cc4ccc(Cl)cc4F)n3n2)n[nH]1 [gandotinib]
Outline: as §1

[7] = compound: Cc1cc(Nc2cc(N3CCN(C)CC3)nc(Sc3ccc(NC(=O)C4CC4)cc3)n2)n[nH]1 [tozasertib]
Outline: as §1

[8] = compound: Cc1ccc(-n2nc(C(C)(C)C)cc2NC(=O)Nc2ccc(OCCN3CCOCC3)c3ccccc23)cc1 [doramapimod]
Outline: as §1

[9] = compound: Cc1ccc(NC(=O)c2ccc(CN3CC[C@H](N(C)C)C3)c(C(F)(F)F)c2)cc1Nc1nccc(-c2cncnc2)n1 [bafetinib]
Outline: as §1

[10] = compound: Cc1cccc(CC(=O)N2CCc3c2ccc(-c2cn(C)c4ncnc(N)c24)c3F)n1
Outline: as §1

[11] = compound: Cc1cn(-c2cc(NC(=O)c3ccc(C)c(Nc4nccc(-c5cccnc5)n4)c3)cc(C(F)(F)F)c2)cn1 [nilotinib]
Outline: as §1

[12] = compound: Cc1nc(Nc2n[nH]c3c2CN(C(=O)N[C@H](CN(C)C)c2ccccc2)C3(C)C)c2sccc2n1
Outline: as §1

[13] = compound: Cc1nc(Nc2ncc(C(=O)Nc3c(C)cccc3Cl)s2)cc(N2CCN(CCO)CC2)n1 [dasatinib]
Outline: as §1

[14] = compound: Cc1ncc(-c2ccnc(Nc3ccc(S(C)(=O)=O)cc3)n2)n1C(C)C
Outline: as §1

[15] = compound: Cn1cc(-c2ccc3c(c2)CCN3C(=O)Cc2cccc(C(F)(F)F)c2)c2c(N)ncnc21
Outline: as §1

[16] = compound: Cn1cc(CNCC2CCN(c3ncc(C(=O)NO)cn3)CC2)c2ccccc21 [quisinostat]
Outline: as §1

[17] = compound: Cn1cncc1[C@@](N)(c1ccc(Cl)cc1)c1ccc2c(c1)c(-c1cccc(Cl)c1)cc(=O)n2C [tipifarnib]
Outline: as §1

[18] = compound: NC(=O)Nc1cc(-c2cccc(F)c2)sc1C(=O)N[C@H]1CCCNC1
Outline: as §1

[19] = compound: NC(=O)c1cnc(N[C@@H]2CCCC[C@@H]2N)nc1Nc1cccc(-n2nccn2)c1
Outline: as §1

[20] = compound: NC1(c2ccc(-c3nc4ccn5c(=O)[nH]nc5c4cc3-c3ccccc3)cc2)CCC1
Outline: as §1

Chain of UniProt Q12983 (Q12983 whole entry, looked up): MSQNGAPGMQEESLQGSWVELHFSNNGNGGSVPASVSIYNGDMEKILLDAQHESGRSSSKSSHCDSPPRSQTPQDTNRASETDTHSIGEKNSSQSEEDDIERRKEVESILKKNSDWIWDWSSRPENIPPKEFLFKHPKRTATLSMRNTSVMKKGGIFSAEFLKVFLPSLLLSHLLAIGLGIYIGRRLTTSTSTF
Chain of UniProt O00311 (O00311 whole entry, looked up): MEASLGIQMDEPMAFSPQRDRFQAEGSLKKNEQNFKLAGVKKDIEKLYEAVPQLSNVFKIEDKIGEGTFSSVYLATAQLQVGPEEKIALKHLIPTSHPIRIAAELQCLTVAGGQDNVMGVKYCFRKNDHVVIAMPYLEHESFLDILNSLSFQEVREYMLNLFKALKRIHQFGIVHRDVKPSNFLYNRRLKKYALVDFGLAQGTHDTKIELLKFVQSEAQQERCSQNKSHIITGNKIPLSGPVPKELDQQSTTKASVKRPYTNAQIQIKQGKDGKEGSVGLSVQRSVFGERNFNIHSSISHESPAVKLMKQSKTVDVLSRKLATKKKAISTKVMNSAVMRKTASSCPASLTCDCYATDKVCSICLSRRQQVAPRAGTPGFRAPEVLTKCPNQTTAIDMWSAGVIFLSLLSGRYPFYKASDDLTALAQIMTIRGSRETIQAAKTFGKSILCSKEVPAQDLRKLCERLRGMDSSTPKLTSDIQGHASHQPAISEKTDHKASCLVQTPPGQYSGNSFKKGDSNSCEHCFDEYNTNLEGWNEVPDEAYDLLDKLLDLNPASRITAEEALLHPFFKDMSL
Chain of UniProt Q9UEE9 (Q9UEE9 whole entry, looked up): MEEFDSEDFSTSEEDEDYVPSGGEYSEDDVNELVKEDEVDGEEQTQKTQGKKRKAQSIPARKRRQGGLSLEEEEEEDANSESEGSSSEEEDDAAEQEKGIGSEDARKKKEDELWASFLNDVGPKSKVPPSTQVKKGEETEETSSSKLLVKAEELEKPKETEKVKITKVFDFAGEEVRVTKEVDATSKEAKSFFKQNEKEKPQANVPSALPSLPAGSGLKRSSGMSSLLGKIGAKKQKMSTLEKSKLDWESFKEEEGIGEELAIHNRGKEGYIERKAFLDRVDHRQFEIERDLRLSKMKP
Chain of UniProt P04632 (P04632 whole entry, looked up): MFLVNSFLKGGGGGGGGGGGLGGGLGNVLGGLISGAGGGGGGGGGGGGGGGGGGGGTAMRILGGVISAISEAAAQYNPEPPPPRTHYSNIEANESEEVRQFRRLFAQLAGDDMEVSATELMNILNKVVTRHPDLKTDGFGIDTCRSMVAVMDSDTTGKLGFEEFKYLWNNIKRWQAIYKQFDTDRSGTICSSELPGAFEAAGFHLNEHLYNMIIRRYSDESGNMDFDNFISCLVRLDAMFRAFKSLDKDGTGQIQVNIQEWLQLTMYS
Chain of UniProt Q96RR4 (Q96RR4 whole entry, looked up): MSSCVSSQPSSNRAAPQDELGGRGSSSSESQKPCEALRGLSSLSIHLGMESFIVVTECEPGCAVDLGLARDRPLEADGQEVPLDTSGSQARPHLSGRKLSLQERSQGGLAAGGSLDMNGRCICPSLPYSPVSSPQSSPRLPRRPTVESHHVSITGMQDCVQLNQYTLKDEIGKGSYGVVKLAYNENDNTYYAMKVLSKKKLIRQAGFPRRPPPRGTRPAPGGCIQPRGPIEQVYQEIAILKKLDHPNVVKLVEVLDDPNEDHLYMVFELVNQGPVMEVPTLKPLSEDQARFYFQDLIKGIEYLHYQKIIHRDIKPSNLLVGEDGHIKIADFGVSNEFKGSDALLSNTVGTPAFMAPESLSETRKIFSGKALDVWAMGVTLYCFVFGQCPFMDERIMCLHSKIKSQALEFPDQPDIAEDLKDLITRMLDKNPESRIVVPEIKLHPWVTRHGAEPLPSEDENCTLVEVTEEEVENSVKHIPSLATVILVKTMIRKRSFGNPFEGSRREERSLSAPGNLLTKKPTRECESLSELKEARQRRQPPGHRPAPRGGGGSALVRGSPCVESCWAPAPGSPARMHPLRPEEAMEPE
Chain of UniProt P45973 (P45973 whole entry, looked up): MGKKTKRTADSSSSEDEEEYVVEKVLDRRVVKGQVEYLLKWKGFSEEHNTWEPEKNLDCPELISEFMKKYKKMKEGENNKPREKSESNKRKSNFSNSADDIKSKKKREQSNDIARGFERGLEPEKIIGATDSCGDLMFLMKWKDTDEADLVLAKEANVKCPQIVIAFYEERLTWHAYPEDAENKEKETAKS
Chain of UniProt Q7L2Z9 (Q7L2Z9 whole entry, looked up): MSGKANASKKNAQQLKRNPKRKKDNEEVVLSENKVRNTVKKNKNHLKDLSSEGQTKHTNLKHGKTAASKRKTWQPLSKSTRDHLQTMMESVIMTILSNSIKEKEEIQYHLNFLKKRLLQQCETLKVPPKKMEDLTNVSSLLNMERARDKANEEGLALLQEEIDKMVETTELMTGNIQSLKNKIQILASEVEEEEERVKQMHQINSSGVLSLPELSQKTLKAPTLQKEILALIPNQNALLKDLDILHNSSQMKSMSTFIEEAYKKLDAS
Chain of UniProt Q8N7R7 (Q8N7R7 whole entry, looked up): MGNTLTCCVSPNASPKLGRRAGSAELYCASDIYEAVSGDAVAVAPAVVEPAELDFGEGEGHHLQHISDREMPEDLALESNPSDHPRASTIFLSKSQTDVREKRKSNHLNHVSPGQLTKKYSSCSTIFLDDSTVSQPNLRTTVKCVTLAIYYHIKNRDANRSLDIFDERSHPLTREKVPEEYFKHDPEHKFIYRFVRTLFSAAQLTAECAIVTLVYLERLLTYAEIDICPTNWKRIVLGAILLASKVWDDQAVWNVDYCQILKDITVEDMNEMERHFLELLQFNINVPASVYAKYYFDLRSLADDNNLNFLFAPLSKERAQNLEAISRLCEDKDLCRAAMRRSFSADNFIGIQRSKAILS
Chain of UniProt Q86WR0 (Q86WR0 whole entry, looked up): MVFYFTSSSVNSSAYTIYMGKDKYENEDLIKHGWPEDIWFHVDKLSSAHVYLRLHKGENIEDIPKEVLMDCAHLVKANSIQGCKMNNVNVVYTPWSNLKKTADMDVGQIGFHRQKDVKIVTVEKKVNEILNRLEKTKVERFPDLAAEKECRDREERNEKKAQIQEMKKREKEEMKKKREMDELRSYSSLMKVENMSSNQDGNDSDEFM
Chain of UniProt Q13111 (Q13111 whole entry, looked up): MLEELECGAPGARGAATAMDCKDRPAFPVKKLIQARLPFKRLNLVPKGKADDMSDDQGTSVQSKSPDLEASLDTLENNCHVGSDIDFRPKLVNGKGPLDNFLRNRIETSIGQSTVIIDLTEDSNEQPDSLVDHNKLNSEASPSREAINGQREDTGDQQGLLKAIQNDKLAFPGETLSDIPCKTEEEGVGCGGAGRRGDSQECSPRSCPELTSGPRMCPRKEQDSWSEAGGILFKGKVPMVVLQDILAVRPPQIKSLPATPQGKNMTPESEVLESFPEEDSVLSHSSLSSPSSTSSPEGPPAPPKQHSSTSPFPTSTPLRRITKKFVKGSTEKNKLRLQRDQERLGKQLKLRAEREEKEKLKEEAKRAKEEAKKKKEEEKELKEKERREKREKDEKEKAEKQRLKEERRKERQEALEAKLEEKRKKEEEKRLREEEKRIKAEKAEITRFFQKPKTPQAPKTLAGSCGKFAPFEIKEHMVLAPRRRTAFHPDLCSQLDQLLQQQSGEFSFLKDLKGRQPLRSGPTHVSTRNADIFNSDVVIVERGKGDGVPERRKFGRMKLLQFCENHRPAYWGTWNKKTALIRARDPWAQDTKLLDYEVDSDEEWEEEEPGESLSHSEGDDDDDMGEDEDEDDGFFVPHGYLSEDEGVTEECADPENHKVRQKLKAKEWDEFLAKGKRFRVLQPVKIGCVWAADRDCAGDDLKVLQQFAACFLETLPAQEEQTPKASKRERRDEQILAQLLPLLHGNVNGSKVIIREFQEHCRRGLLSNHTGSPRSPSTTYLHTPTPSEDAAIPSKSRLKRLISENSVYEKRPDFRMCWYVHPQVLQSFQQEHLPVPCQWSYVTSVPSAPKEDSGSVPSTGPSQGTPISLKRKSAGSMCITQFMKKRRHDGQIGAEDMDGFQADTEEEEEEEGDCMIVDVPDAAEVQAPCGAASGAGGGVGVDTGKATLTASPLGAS
Chain of UniProt O60826 (O60826 whole entry, looked up): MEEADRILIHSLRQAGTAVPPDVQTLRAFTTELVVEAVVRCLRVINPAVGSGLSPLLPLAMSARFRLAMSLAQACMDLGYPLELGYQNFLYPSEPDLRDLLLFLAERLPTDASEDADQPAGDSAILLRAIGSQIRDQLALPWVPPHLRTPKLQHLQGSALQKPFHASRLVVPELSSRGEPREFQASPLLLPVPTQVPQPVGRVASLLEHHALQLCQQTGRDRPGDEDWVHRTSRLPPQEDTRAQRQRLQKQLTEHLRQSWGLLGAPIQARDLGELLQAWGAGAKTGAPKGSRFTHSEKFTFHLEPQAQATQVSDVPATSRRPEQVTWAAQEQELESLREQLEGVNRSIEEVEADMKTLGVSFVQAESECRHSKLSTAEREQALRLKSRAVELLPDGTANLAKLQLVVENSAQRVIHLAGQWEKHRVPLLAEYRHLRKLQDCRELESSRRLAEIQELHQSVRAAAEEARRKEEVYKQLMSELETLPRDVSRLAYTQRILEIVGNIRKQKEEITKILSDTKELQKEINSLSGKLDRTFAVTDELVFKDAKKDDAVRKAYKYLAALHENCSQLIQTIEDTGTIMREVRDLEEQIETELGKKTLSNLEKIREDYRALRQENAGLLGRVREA

Row | Target | log2 fold change [1] | log2 fold change [2] | log2 fold change [3] | log2 fold change [4] | log2 fold change [5] | log2 fold change [6] | log2 fold change [7] | log2 fold change [8] | log2 fold change [9] | log2 fold change [10] | log2 fold change [11] | log2 fold change [12] | log2 fold change [13] | log2 fold change [14] | log2 fold change [15] | log2 fold change [16] | log2 fold change [17] | log2 fold change [18] | log2 fold change [19] | log2 fold change [20]
1 | CDK13 (UniProt Q14004) | -0.077 | 0.108 | 0.08 | 0.025 | -0.006 | -0.1 | 0.027 | 0.002 | 0.101 | -0.046 | -0.081 | 0 | 0.004 | -0.051 | 0.005 | 0.068 | 0.032 | -0.039 | 0.033 | 0.131
2 | CCDC25 (UniProt Q86WR0) | -0.028 | -0.001 | -0.015 | 0.487 (active) | 0.011 | -0.062 | -0.021 | 0.065 | 0.008 | -0.095 | 0.016 | -0.023 | -0.043 | -0.021 | -0.013 | -0.039 | 0.002 | 0 | 0.024 | -0.031
3 | CFDP1 (UniProt Q9UEE9) | -0.018 | 0.008 | -0.052 | -0.288 (active) | 0.006 | 0.066 | -0.032 | 0.041 | 0.07 | 0.091 | -0.008 | 0.051 | 0.029 | 0.035 | 0.009 | -0.102 | 0.013 | -0.038 | -0.013 | -0.026
4 | CARD11 (UniProt Q9BXL7) | 0.001 | -0.287 (active) | -0.018 | -0.025 | 0.029 | -0.035 | -0.021 | 0.028 | -0.059 | 0.038 | -0.047 | 0.04 | -0.053 | 0.043 | 0.004 | -0.031 | -0.015 | 0.025 | 0.048 | 0.009
5 | CHAF1A (UniProt Q13111) | 0.014 | 0.063 | 0.012 | -0.054 | -0.035 | 0.009 | -0.023 | 0.026 | -0.075 | -0.005 | -0.027 | 0.032 | -0.068 | 0.008 | -0.032 | -0.053 | 0.019 | -0.001 | -0.031 | 0.036
6 | CAPN15 (UniProt O75808) | 0.063 | -0.046 | -0.047 | 0.004 | -0.022 | -0.033 | 0.042 | 0.106 | -0.003 | -0.01 | 0.018 | -0.045 | -0.124 | 0.014 | 0.007 | 0 | 0.04 | 0.025 | -0.08 | 0.054
7 | CENPQ (UniProt Q7L2Z9) | 0.101 | 0.015 | -0.028 | -0.226 | -0.027 | 0.071 | -0.196 | 0.001 | 0.017 | -0.013 | -0.025 | 0.044 | 0 | -0.036 | -0.015 | 0.07 | -0.076 | 0.047 | 0.164 | -0.107
8 | CDC7 (UniProt O00311) | 0.112 | -0.067 | -0.024 | -0.335 (active) | -0.007 | 0.047 | -0.01 | 0.06 | 0.009 | 0.087 | -0.049 | 0.028 | 0.029 | 0.059 | 0.001 | -0.047 | -0.009 | 0.015 | -0.022 | -0.016
9 | CDC42BPA isoform 6 (UniProt Q5VT25) | -0.029 | -0.041 | -0.061 | 0.024 | -0.007 | -0.05 | 0.032 | 0.075 | -0.056 | 0.03 | -0.01 | 0.003 | 0.012 | 0.013 | 0.048 | 0.025 | 0 | 0.004 | -0.002 | 0.024
10 | CAMKK2 (UniProt Q96RR4) | -0.018 | 0.006 | 0.108 | 0.023 | 0.058 | 0.257 (active) | -0.055 | 0.031 | 0.018 | -0.056 | -0.038 | 0.176 | 0.031 | 0.028 | 0.023 | -0.01 | -0.037 | 0.1 | -0.046 | 0
11 | BCAR1 isoform 6 (UniProt P56945) | -0.044 | 0.003 | 0.003 | 0.071 | 0.008 | -0.113 | 0.01 | -0.039 | -0.073 | -0.104 | -0.021 | -0.015 | 0.001 | -0.068 | 0.018 | 0.021 | -0.006 | 0.016 | -0.009 | 0.008
12 | CBX5 (UniProt P45973) | 0.06 | 0.024 | -0.023 | -0.187 | -0.036 | 0.077 | 0.006 | 0.006 | -0.001 | 0.064 | 0.014 | 0.011 | 0.028 | 0.052 | -0.017 | -0.09 | -0.024 | 0.014 | -0.004 | 0.007
13 | BNIP3 (UniProt Q12983) | -0.031 | 0.049 | -0.054 | -0.371 (active) | -0.166 | 0.107 | -0.046 | -0.016 | 0.023 | 0.14 | 0.037 | -0.077 | 0.014 | -0.002 | -0.02 | -0.219 | 0.05 | 0.061 | -0.018 | -0.007
14 | CAPNS1 (UniProt P04632) | 0.064 | 0.024 | 0.047 | -0.21 | -0.015 | 0.15 | -0.042 | 0.079 | 0.016 | 0.005 | -0.007 | 0.027 | 0.035 | -0.002 | -0.014 | 0.078 | 0.017 | -0.077 | -0.05 | 0.01
15 | CCDC22 (UniProt O60826) | -0.002 | -0.017 | -0.036 | -0.014 | -0.016 | -0.056 | 0.03 | 0.023 | -0.035 | -0.005 | 0.007 | -0.018 | -0.055 | -0.005 | -0.006 | -0.006 | 0.012 | 0.041 | 0.025 | -0.017
16 | CCNYL1 (UniProt Q8N7R7) | 0.018 | -0.012 | -0.015 | -0.201 | -0.003 | 0.085 | 0.052 | -0.004 | 0.006 | 0.067 | -0.001 | -0.033 | 0.034 | 0.043 | -0.003 | -0.078 | -0.08 | 0.008 | 0.075 | -0.006
